This is an account of results in PubChem BioAssay (EPA / NIEHS).

In assay [1] the target is PGR (gene 5241) (UniProt P06401). The experiment in a line: TOX21_PR_BLA_Followup_Antagonist_ratio: Tox21 HEK293 Progesterone Receptor (PR) Antagonism Beta-lactamase Follow-Up Assay, Ratio (AID 2283934; active means hit-call score of the fitted dose curve at least 0.9, where 1 is the maximum). An outline of the steps:
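Read-out: blue/green beta-lactamase FRET ratio (cleaved ch2 over uncleaved ch1), fitted relative to DMSO baseline. Cells: PR-UAS-bla HEK293T, GAL4-UAS reporter, stimulated with 1 nM R5020 final; 16 hr compound exposure, 37C.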

A short description of assay [2]: TOX21_PR_BLA_Followup_Agonist_viability: Viability Assessment in the Tox21 HEK293 Progesterone Receptor (PR) Agonism Beta-lactamase Follow-Up Assay (AID 2283935; active means hit-call score of the fitted dose curve at least 0.9, where 1 is the maximum;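 further: signal loss means lower viability so actives are cytotoxic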). An outline of the steps: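 Luminescent ATP quantitation (CellTiter-Glo, 30 min, room temperature) in the same wells as the beta-lactamase read, on PR-UAS-bla HEK293T cells exposed to compound for 16 hr at 37C in 2% charcoal-stripped serum.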

Assay [3] is described as follows: TOX21_PR_BLA_Followup_Antagonist_viability: Viability Assessment in the Tox21 HEK293 Progesterone Receptor (PR) Antagonism Beta-lactamase Follow-Up Assay (AID 2283936; active means hit-call score of the fitted dose curve at least 0.9, where 1 is the maximum;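 further: cells exposed to compound with R5020 agonist for 16 h; hits lower the luminescence signal meaning cytotoxicity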). Summed up: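 PR-UAS-bla HEK293T cells in medium with 2% charcoal-stripped FBS were treated with compounds plus R5020 for 16 hr at 37C. After the beta-lactamase read, CellTiter-Glo was added to the same wells and luminescence read after 30 min at room temperature.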

Assay [4] deals with PGR (gene 5241) (UniProt P06401). The experiment in a line: TOX21_PR_LUC_Followup_Antagonist: Tox21 HEK293 Progesterone Receptor (PR) Antagonism Luciferase Follow-Up Assay (AID 2283938; active means hit-call score of the fitted dose curve at least 0.9, where 1 is the maximum;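 further: curve fitted upward as signal gain over DMSO baseline despite antagonist label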). An outline of the steps: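 HEK293-PR-A-luc cells, 3,000/well, preincubated 5 h at 37C before compound addition in DMSO; 16 h compound exposure at 37C. ONE-Glo luciferase luminescence read after 30 min at room temperature, fitted relative to DMSO baseline.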
Sequence of PGR (gene 5241) (P06401 whole entry, looked up, the tested form may be a part): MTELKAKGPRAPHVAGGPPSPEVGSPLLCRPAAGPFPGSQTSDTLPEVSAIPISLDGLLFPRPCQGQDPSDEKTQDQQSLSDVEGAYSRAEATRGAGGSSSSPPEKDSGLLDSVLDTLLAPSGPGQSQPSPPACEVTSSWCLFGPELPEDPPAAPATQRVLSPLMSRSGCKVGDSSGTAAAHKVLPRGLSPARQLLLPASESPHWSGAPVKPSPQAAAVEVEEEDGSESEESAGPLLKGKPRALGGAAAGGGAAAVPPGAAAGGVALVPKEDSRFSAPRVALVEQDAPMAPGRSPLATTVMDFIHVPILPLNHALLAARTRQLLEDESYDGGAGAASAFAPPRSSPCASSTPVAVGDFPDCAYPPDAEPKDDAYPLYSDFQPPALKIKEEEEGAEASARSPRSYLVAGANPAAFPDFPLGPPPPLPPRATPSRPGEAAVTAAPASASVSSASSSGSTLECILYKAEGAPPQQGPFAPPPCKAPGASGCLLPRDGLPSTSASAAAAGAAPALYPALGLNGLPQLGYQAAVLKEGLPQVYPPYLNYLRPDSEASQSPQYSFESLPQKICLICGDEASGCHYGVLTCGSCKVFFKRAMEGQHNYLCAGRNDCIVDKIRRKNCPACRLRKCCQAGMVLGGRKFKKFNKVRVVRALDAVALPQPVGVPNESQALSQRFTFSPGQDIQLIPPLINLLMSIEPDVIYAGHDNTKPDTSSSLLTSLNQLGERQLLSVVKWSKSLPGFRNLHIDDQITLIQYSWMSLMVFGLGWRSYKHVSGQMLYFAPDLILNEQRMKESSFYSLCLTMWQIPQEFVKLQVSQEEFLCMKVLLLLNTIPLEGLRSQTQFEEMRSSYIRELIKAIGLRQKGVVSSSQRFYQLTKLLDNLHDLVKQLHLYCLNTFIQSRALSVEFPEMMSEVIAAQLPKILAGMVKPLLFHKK

A short description of assay [5]: TOX21_PR_LUC_Followup_Antagonist_viability: Viability Assessment in the Tox21 HEK293 Progesterone Receptor (PR) Antagonism Luciferase Follow-Up Assay (AID 2283940; active means hit-call score of the fitted dose curve at least 0.9, where 1 is the maximum). An outline of the steps: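 Read-out: CellTiter-Glo ATP luminescence, loss of signal taken as reduced viability. Cells: HEK293-PR-A-luc, 3,000/well, 5 h settling, then 16 h compound exposure at 37C, 0% CO2.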

A short description of assay [6]: TOX21_PR_LUC_Followup_Agonist_viability: Viability Assessment in the Tox21 HEK293 Progesterone Receptor (PR) Agonism Luciferase Follow-Up Assay (AID 2283941; active means hit-call score of the fitted dose curve at least 0.9, where 1 is the maximum;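 further: loss of signal means cytotoxicity so actives lower viability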). An outline of the steps:
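Cytotoxicity counter-screen: ATP content by CellTiter-Glo luminescence, loss of signal = reduced viability. HEK293-PR-A-luc, 3,000 cells/well, compound exposure 16 h, 37C.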

The target of assay [7] is T1, Thyroid hormone receptor alpha (Rattus norvegicus) + Thyroid hormone receptor beta (Rattus norvegicus) (UniProt P18113+P63059). The experiment in a line: TOX21_TR_LUC_GH3_Agonist_Followup: Tox21 GH3 Thyroid Hormone Receptor Agonism Luciferase Follow-Up Assay (AID 2283939; active means hit-call score of the fitted dose curve at least 0.9, where 1 is the maximum). An outline of the steps:
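Agonist-mode confirmatory run: 15 concentrations (5 nM to 92 uM final) on GH3 rat pituitary cells, 24 h at 37C/5% CO2, T3 as positive control. Luminescence read with ONE-Glo after 30 min.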

In assay [8] the target is THRA (gene 7067) (UniProt P10827). The experiment in a line: TOX21_TRA_COA_Agonist_Followup_ratio: Tox21 Thyroid Hormone Receptor alpha Agonism through Coactivator Recruitment Follow-Up Assay, Ratio (AID 2283948). An outline of the steps:
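Cell-free TR-FRET: GST-tagged TRα LBD (2.5 nM) with 0.10% BSA and compound, then fluorescein-SRC-2 peptide (200 nM) and Tb-anti-GST antibody (2 nM). Readout 520:495 nm ratio (ex 340 nm), normalized to DMSO (0%) and T3 (100%).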

For assay [9], the target named is PGR (gene 5241) (UniProt P06401). The experiment in a line: TOX21_PR_LUC_Followup_Agonist: Tox21 HEK293 Progesterone Receptor (PR) Agonism Luciferase Follow-Up Assay (AID 2283937). An outline of the steps: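 Luminescence read-out (ONE-Glo, 30 min at room temperature) of PR-driven luciferase in HEK293-PR-A-luc cells after 16 h compound exposure at 37C; gain of signal fitted relative to DMSO baseline.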

Assay [10] deals with T1, Thyroid hormone receptor alpha (Rattus norvegicus) + Thyroid hormone receptor beta (Rattus norvegicus). The experiment in a line: TOX21_TR_LUC_GH3_Antagonist_Followup: Tox21 GH3 Thyroid Hormone Receptor Antagonism Luciferase Follow-Up Assay (AID 2283942; active means hit-call score of the fitted dose curve at least 0.9, where 1 is the maximum). An outline of the steps: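 In a GH3 luciferase reporter line, test chemicals spanning 92 uM to 5nM final are co-incubated 24 h with 1.0 nM T3. Activity is expressed as relative luminescence units and analysed relative to DMSO.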

The target in assay [11] is THRB (gene 7068) (UniProt P10828). The experiment in a line: TOX21_TRB_BLA_Agonist_Followup_ratio: Tox21 Thyroid Hormone Receptor beta Agonism Beta-lactamase (BLA) Follow-Up Assay, Ratio (AID 2283954; active means hit-call score of the fitted dose curve at least 0.9, where 1 is the maximum). Summed up:
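Agonist mode: compounds (11-point, triplicate) incubated 18 h with HEK293T cells carrying GAL4-DBD/human TRβ-LBD and UAS-β-lactamase. Blue/green (460/530 nm) FRET ratio read after 2 h CCF4-AM loading; CellTiter-Glo viability run in the same plates.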

Assay [12] is described as follows: CEETOX_H295R_OHPROG_noMTC: CeeTox H295R High-throughput Steroidogenesis Assay for OH-Progesterone (OHPROG), maximum tolerated concentration (MTC) filtered results only (AID 2283914). Particulars: actives raise or lower the signal. An outline of the steps: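 Analysis uses all tested concentrations, without maximum-tolerated-concentration screening by MTT. H295R cells, forskolin-primed (10 uM, 48 h), receive chemical for 48 h; hormone in medium measured by HPLC-MS/MS, with bidirectional curve fitting against DMSO.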

Assay [13] can be described thus: CEETOX_H295R_CORTISOL_noMTC: CeeTox H295R High-throughput Steroidogenesis Assay for Cortisol, maximum tolerated concentration (MTC) filtered results only (AID 2283916). The note with it: actives raise or lower the signal. Summed up:
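H295R adrenal cells were pre-stimulated 48 h with 10 uM forskolin, then exposed 48 h to test chemical in 0.1% DMSO. Medium cortisol was measured by MTBE extraction and HPLC-MS/MS; bidirectional fit versus DMSO, concentrations not MTC-filtered.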

A short description of assay [14]: CEETOX_H295R_CORTIC_noMTC: CeeTox H295R High-throughput Steroidogenesis Assay for Corticosterone (CORTIC), maximum tolerated concentration (MTC) filtered results only (AID 2283917). Particulars: actives raise or lower the signal. An outline of the steps: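 Forskolin-stimulated (10 uM, 48 h) H295R cells are dosed 48 h with chemical in DMSO (0.1% final); corticosterone change is quantified by HPLC-MS/MS and fitted bidirectionally against DMSO, unfiltered for MTT-derived MTC.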

Assay [15] in a line: CEETOX_H295R_DOC_noMTC: CeeTox H295R High-throughput Steroidogenesis Assay for DOC, maximum tolerated concentration (MTC) filtered results only (AID 2283918). The note with it: actives raise or lower the signal. An outline of the steps:
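H295R cells prestimulated 48 h with 10 uM forskolin, then exposed 48 h to test chemical (0.1% DMSO final). Medium 11-deoxycorticosterone extracted with MTBE, quantified by HPLC-MS/MS; bidirectional fit versus DMSO, concentrations not MTC-filtered.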

A short description of assay [16]: CEETOX_H295R_ESTRADIOL_noMTC: CeeTox H295R High-throughput Steroidogenesis Assay for Estradiol, maximum tolerated concentration (MTC) filtered results only (AID 2283919). The note with it: actives raise or lower the signal. An outline of the steps:
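Readout: dansyl-derivatized estradiol quantified by LC-MS/MS in medium from H295R cells dosed 48 h (0.1% DMSO) following 48 h forskolin (10 uM) prestimulation. Gain or loss of signal fitted against DMSO; no MTC filtering applied.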

Assay [17] can be described thus: CEETOX_H295R_PROG_noMTC: CeeTox H295R High-throughput Steroidogenesis Assay for Progesterone (PROG), maximum tolerated concentration (MTC) filtered results only (AID 2283920). The note with it: actives raise or lower the signal. An outline of the steps:
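Progesterone synthesis in the human adrenal line H295R is measured by HPLC-MS/MS after 48 h chemical exposure following 48 h forskolin (10 uM) stimulation. Activity in either direction is fitted relative to DMSO.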

The nature of assay [18]: CEETOX_H295R_ESTRONE_noMTC: CeeTox H295R High-throughput Steroidogenesis Assay for Estrone, maximum tolerated concentration (MTC) filtered results only (AID 2283921). Particulars: actives raise or lower the signal. Summed up: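 Estrone in spent medium, quantified by tandem MS following dansyl chloride derivatization, after 48 h chemical exposure (0.1% DMSO) of forskolin-prestimulated (10 uM, 48 h) H295R cells; concentrations not MTC-filtered, bidirectional fit against DMSO.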

A short description of assay [19]: CEETOX_H295R_ANDR_noMTC: CeeTox H295R High-throughput Steroidogenesis Assay for Androstenedione (ANDR), maximum tolerated concentration (MTC) filtered results only (AID 2283915). The note with it: actives raise or lower the signal. Summed up:
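Androstenedione secreted into medium was measured by LC-MS/MS after MTBE extraction. Human adrenal H295R cells received 10 uM forskolin for 48 h before 48 h chemical exposure (0.1% DMSO). Gain or loss fitted against DMSO, including concentrations above the MTT-derived MTC.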

A short description of assay [20]: CEETOX_H295R_TESTO_noMTC: CeeTox H295R High-throughput Steroidogenesis Assay for Testosterone (TESTO), maximum tolerated concentration (MTC) filtered results only (AID 2283924). Particulars: actives raise or lower the signal. Summed up:
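Medium testosterone, measured by HPLC-MS/MS after liquid-liquid extraction, was fitted in both directions relative to DMSO without MTC filtering. Adrenal H295R cells received 48 h chemical exposure (0.1% DMSO final) after 48 h forskolin (10 uM) prestimulation; viability by MTT.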

As a reminder, the AC50 is the midpoint of the concentration-response curve, whichever way the signal moves.

Inconclusive results are not listed. The source made the active and inactive calls. How the source made its calls, unless noted: active means hit-call score of the fitted dose curve at least 0.9, where 1 is the maximum; inactive means score below 0.9.

T1 sequence (P63059 whole entry, looked up): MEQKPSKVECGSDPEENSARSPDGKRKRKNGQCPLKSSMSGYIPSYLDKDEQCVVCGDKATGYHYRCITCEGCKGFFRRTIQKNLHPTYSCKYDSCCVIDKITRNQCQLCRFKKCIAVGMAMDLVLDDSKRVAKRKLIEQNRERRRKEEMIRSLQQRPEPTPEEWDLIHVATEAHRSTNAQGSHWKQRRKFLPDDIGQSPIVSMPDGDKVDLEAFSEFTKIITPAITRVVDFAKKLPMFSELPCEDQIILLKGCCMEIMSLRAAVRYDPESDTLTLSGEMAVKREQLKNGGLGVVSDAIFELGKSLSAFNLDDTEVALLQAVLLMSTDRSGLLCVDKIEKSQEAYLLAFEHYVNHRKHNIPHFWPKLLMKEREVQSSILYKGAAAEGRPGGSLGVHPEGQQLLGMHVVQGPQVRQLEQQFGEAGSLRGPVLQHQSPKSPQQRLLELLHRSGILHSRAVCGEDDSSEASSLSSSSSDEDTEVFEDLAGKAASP
T1 sequence (P18113 whole entry, looked up): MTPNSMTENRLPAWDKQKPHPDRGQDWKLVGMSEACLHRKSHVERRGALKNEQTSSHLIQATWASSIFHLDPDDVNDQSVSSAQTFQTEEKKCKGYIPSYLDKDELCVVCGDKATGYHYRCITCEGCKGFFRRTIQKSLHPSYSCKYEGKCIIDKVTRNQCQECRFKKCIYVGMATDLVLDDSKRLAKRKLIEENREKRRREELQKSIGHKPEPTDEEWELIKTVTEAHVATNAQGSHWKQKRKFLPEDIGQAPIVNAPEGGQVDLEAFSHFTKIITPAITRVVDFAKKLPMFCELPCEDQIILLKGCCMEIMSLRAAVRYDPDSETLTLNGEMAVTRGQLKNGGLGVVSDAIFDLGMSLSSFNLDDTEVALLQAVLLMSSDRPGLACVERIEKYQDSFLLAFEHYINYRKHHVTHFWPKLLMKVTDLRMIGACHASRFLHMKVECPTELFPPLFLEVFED
Sequence of THRA (gene 7067) (P10827 whole entry, looked up, the tested form may be a part): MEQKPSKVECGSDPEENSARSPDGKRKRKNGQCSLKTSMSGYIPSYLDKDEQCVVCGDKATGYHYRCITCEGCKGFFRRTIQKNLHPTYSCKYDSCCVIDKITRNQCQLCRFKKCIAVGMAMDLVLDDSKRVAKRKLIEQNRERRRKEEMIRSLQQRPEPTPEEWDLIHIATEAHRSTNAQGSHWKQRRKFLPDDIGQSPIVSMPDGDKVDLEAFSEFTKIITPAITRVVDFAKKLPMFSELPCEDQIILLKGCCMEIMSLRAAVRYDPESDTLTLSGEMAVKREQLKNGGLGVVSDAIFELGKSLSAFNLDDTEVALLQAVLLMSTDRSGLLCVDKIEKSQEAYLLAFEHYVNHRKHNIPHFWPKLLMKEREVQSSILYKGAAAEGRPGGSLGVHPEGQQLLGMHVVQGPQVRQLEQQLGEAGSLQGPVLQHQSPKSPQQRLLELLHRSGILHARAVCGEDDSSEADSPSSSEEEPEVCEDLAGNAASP
Sequence of THRB (gene 7068) (P10828 whole entry, looked up, the tested form may be a part): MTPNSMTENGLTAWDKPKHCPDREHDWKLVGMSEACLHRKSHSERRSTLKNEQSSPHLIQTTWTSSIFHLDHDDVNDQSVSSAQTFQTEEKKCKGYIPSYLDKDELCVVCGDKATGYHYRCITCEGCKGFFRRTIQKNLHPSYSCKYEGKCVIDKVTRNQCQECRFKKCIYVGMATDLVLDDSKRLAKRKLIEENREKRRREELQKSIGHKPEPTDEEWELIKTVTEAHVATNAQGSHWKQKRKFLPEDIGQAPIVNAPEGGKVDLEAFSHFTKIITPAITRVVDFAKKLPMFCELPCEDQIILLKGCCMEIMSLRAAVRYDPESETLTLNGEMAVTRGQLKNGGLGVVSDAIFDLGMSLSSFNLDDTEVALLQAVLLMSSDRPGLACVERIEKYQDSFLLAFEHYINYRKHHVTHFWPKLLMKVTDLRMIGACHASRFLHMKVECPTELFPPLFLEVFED

As for `O=S1(=O)OCC2C(CO1)C1(Cl)C(Cl)=C(Cl)C2(Cl)C1(Cl)Cl` (stereo unspecified), the AC50 is 24.2 µM (active) in assay [1] and 27.1 µM (active) in assay [4]. The molecule was classed as inactive in assay [2], in assay [3], in [5] and in assay [6].

Take `CC(Cc1ccc(OCC(=O)O)cc1)NCC(O)c1csc(C(F)(F)F)n1` (stereo unspecified): the outcome in [7] and in [8] was inactive.

Consider `CO/N=C(/C(=O)OC)c1ccccc1COc1ccccc1C`, for which the half-maximal activity concentration (AC50) in assay [1] is 37.1 µM (active); in assay [4], 31.5 µM (active); in assay [10], 9.33 µM (active). Also, the molecule was called inactive in assay [2], in assay [3] and in assay [9].

Turning to `CCOP(=S)(OCC)SCSc1ccc(Cl)cc1`, the results for the AC50 in assay [1] and in [4] were 9.94 µM (active) and 20.4 µM (active), respectively. For the same molecule, the molecule was called inactive in assay [2] and in assay [3].

With `O=C(O)C(Cl)Cl`, the result in [7], in [8] and in assay [11] was inactive.

Turning to `CCOC(=O)c1ccccc1N`, the half-maximal activity concentration (AC50) in assay [12] is 41.3 µM (active). In addition, the result in assay [13], in assay [14], in assay [15], in [16], in assay [17] and in [18] was inactive.

As to `CCOP(=S)(Oc1ccc([N+](=O)[O-])cc1)c1ccccc1` (stereo unspecified), the AC50 in assay [1] is 5.36 µM (active); in [4], 7.8 µM (active). For the same molecule, the result in assay [3] and in [6] was inactive.

As for `CCOP(=S)(OCC)SCS(=O)(=O)CC`, the call in [12], in assay [14], in assay [16], in assay [17] and in [18] was inactive. Also, the concentration at half-maximal activity (AC50) in assay [19] was 37.9 µM (active); in [13], 45 µM (active); in assay [15], 33.5 µM (active); in assay [20], 45.4 µM (active).

`CCOC(=O)c1ccccc1C(=O)OCC`: the outcome in assay [12], in assay [13], in assay [14], in assay [15] and in assay [17] was inactive.

As to `CCOc1ccc(C(C)(C)COCc2cccc(Oc3ccccc3)c2)cc1`, in [12], the half-maximal activity concentration (AC50) was 13.2 µM (active). Further, the outcome in assay [13], in [14], in assay [15], in assay [16], in assay [17] and in assay [18] was inactive.

As to `CCC1(c2ccccc2)C(=O)N=C(O)NC1=O` (stereo unspecified), the result in assay [7], in assay [8] and in assay [11] was inactive.
